Shiga toxin inh: A qHTS for Small Molecule Inhibitors of Shiga Toxin; Vero cells, Shiga toxin protein synthesis inhibition reporter; inhibition, % at 38.7 µM; actives 9.2% (n = 290,000); in the data active = inhibition mostly above about 28%, no sharp cut-off; inactive = mostly below about 43%; note: 0% is about no effect
CHX counter: Cycloheximide Counterscreen for Small Molecule Inhibitors of Shiga Toxin; cell reporter, cycloheximide protein synthesis inhibition counterscreen; actives 12% (n = 300,000); max response, %; in the data active = max response mostly above about 13%, no sharp cut-off; inactive = mostly below about 14%; note: read at 38.3 µM for the half of the compounds with a filed dose; 0% is about no effect
TbPYK inhibitor: qHTS of Trypanosoma Brucei Inhibitors; actives 0.12% (n = 410,000); Potency, µM (titrated, usually from 76.8 µM), inactives show at the top dose activity, negative = inhibition, actives largely listed as inhibitors; pyruvate kinase (Trypanosoma brucei), Q57TT1; TbPYK enzyme, Kinase-Glo Plus ATP luminescence, 45 min; note: potency is the fitted concentration of half-maximal effect; % is set by controls: 0 for no effect and ±100 for the full control effect; nearly all actives have a fitted effect of over 50% in size
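Assay buffer: 50 mM TEA pH 7.2, 100 mM KCl, 10 mM MgCl2, 0.05% BSA, 0.01% Tween-20. Pyruvate kinase from T. brucei plus substrate met compound, then ADP (130 uM final). Luminescence was read post 45 min RT.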
Giardia FBPA inh: qHTS Assay for Inhibitors of Fructose-1,6-bisphosphate Aldolase from Giardia Lamblia. Potency, µM (top dose mostly 59.6 µM), for the others: top-dose activity, negative = inhibition, hits mostly inhibitors. A8B2U2. actives 0.71% (n = 290,000). purified Giardia FBPA. AID 2451, 2010; note: potency is the fitted concentration of half-maximal effect; % is set by controls: 0 for no effect and ±100 for the full control effect; nearly all actives have a fitted effect of over 55% in size
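Giardia FBPA (40 nM reagent) was preincubated 10 min at RT with compound (up to 57.5 uM final), then substrate plus GAPDH/TPI/NAD/arsenate coupling system with diaphorase/resazurin was added; resorufin fluorescence (525/598 nm) was read after 20 min.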
LmPK inh: qHTS Assay for Inhibitors of Leishmania Mexicana Pyruvate Kinase (LmPK); Q27686; purified LmPK, Kinase-Glo ATP luminescence, 1 h; Potency, µM (series often up to 57.5 µM), for inactives: at the highest dose activity change, negative = inhibition, hits mostly inhibitors; actives 0.37% (n = 290,000); note: potency is the fitted concentration of half-maximal effect; % is set by controls: 0 for no effect and ±100 for the full control effect
Target sequence (Q27686 whole entry, looked up): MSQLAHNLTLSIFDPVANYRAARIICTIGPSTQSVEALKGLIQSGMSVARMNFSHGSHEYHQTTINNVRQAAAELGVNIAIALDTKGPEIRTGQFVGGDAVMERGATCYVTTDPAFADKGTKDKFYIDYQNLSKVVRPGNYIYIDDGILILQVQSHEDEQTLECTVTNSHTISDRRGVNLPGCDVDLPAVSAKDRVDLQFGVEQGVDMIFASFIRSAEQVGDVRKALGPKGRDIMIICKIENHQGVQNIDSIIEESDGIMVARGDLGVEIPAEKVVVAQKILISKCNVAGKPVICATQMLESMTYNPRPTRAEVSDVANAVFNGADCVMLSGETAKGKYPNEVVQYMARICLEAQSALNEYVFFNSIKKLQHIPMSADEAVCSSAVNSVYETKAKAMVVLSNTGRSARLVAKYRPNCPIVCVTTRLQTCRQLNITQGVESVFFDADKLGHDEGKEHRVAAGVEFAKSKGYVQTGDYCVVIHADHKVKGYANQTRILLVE
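Purified LmPK (0.1 nM) with 0.5 mM PEP and 0.1 mM ADP in imidazole buffer pH 7.2 with MgCl2/KCl, 1 h at room temperature. ATP formed was read by luciferase luminescence and normalized to no-enzyme and uninhibited controls.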
Sm TGR inh: qHTS Assay for the Inhibitors of Schistosoma Mansoni Peroxiredoxins; Schistosoma mansoni thioredoxin glutathione reductase (TGR), Q962Y6; purified TGR, DTNB reduction, TNB absorbance 405 nm; Potency, µM (highest dose often 114 µM), for the others: top-dose activity change, negative = inhibition, hits mostly inhibitors; actives 3% (n = 360,000); AID 485364, 2010; note: potency is the fitted concentration of half-maximal effect; % is set by controls: 0 for no effect and ±100 for the full control effect; nearly all actives have a fitted effect of over 60% in size
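Kinetic colorimetric format: TGR-catalysed, NADPH-driven DTNB reduction monitored via TNB absorbance. Enzyme dispensed at 20 nM; compound exposure 15 min at room temperature before reaction start.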
* marks the source's active call; other numbers are inactive results. Shown is part of a subset that was picked to be rich in hits. Unless noted, calls come from the whole dose curve; as a rule, active = well fitted curve in the direction sought with a large enough effect; inconclusive = small, poorly fitted or top-dose-only effect, or another doubt; inactive = no such curve, though single readings can be large; an effect the other way counts as inactive or inconclusive.

Results for COc1cc(/C=N/NC(=O)NC23CC4CC(CC(C4)C2)C3)ccc1OCC(N)=O ?
Shiga toxin inh: -5; CHX counter: -1; TbPYK inhibitor: -3%; Giardia FBPA inh: 7%; LmPK inh: 2%; Sm TGR inh: 10%

Results for Cc1cc(C(=O)N/N=C2\CC(=O)c3ccccc32)c(C)n1-c1ccccc1 ?
Shiga toxin inh: 65*; CHX counter: 35*; TbPYK inhibitor: -7%; Giardia FBPA inh: -21%; LmPK inh: -17%; Sm TGR inh: -13%

How did Cc1cc(C)c(C)c(S(=O)(=O)N2CCN(C(=O)c3ccco3)CC2)c1C do in these assays?
TbPYK inhibitor: 4%

Results for Cc1nnc(-c2ccc(Oc3ccc(Cl)cc3)c([N+](=O)[O-])c2)o1 ?
Shiga toxin inh: -9; CHX counter: -3; TbPYK inhibitor: -15%; Giardia FBPA inh: -1%; LmPK inh: 4%; Sm TGR inh: -14%

How did CCn1cnc2cc(NCc3ccc(Cl)cc3)ccc21 do in these assays?
Shiga toxin inh: 119*; CHX counter: 41*; TbPYK inhibitor: 13%; Giardia FBPA inh: 3%; LmPK inh: -2%; Sm TGR inh: 0%

How did CNC(=S)NNC(=O)c1ccc(C(C)(C)C)cc1 do in these assays?
Shiga toxin inh: 26; CHX counter: 17*; TbPYK inhibitor: -12%; Giardia FBPA inh: 2%; LmPK inh: 1%; Sm TGR inh: 15%

Results for O=C(Nc1ccc2nc3n(c(=O)c2c1)CCCC3)c1ccccc1F ?
Shiga toxin inh: 70*; CHX counter: 31*; TbPYK inhibitor: -6%; Giardia FBPA inh: 5%; LmPK inh: -1%; Sm TGR inh: 5%

Results for Nc1ccc(N=Nc2ccc(O)cc2)c(N)n1 ?
TbPYK inhibitor: -18%

Results for O=C(CSc1oc(-c2ccco2)nc1S(=O)(=O)c1ccc(Br)cc1)c1ccccc1 ?
TbPYK inhibitor: -9%; Sm TGR inh: -14%

How did CCOC(=O)C1CCCN(C2=NC(=O)/C(=C/c3ccc(O)c(OC)c3)S2)C1 (configuration not stated) do in these assays?
Shiga toxin inh: 30; CHX counter: 14*; TbPYK inhibitor: -1%; Giardia FBPA inh: -3%; LmPK inh: 0%; Sm TGR inh: -6%

What do the screens show for `COc1ccccc1CNC(=O)CSC1=Nc2ccccc2N=C(c2ccc(F)cc2)C1`?
TbPYK inhibitor: 0%; Sm TGR inh: -1%

How did Fc1ccc(-c2csc(Nc3ccccn3)n2)cc1 do in these assays?
Shiga toxin inh: 92*; CHX counter: 48*; TbPYK inhibitor: -1%; Giardia FBPA inh: -18%; LmPK inh: 3%; Sm TGR inh: -1%

Results for O=C(O)CCCC/C=C(\c1ccccc1)c1cccnc1 ?
TbPYK inhibitor: -8%

What do the screens show for `COc1ccccc1C(=O)NC1CCSc2ccccc21` (configuration not stated)?
Shiga toxin inh: -19; CHX counter: -1; TbPYK inhibitor: -14%; LmPK inh: -1%; Sm TGR inh: 4%

Results for O=C(CC1SC(=NCCc2ccccc2)N(/N=C/c2cccs2)C1=O)Nc1ccc(Cl)cc1 (configuration not stated) ?
Shiga toxin inh: 21; CHX counter: 13*; TbPYK inhibitor: 4%; Giardia FBPA inh: -1%; LmPK inh: 0%; Sm TGR inh: 2%

What do the screens show for `CNC(=O)c1c(NC(=O)c2cccc(C)c2)sc2c1CCC2`?
Shiga toxin inh: 71*; CHX counter: 32*; TbPYK inhibitor: 0%; Giardia FBPA inh: -9%; LmPK inh: -5%; Sm TGR inh: inconclusive

What do the screens show for `Cc1cc(C)nc(N2CCCC(C(=O)NC(C)C)C2)n1` (configuration not stated)?
Shiga toxin inh: 5; CHX counter: -2; TbPYK inhibitor: -18%; Giardia FBPA inh: 1%; LmPK inh: 0%

What do the screens show for `COC(=O)Nc1ccc(Cl)c(Cl)c1`?
Shiga toxin inh: 7; CHX counter: 16; Giardia FBPA inh: -8%

How did N#Cc1nc(Cc2ccccc2)oc1N1CCCC1 do in these assays?
Shiga toxin inh: 35*; CHX counter: 26*; TbPYK inhibitor: 0%; Giardia FBPA inh: 0%; LmPK inh: -1%; Sm TGR inh: -12%

Results for Cc1ccc2oc(C(=O)N3CCCCCC3)c(C)c2c1 ?
Shiga toxin inh: 110*; CHX counter: 71*; TbPYK inhibitor: -18%; LmPK inh: -1%; Sm TGR inh: 5%

How did S=C(Nc1ccccn1)Nc1ccccc1Cl do in these assays?
Shiga toxin inh: 72*; CHX counter: 35*; TbPYK inhibitor: 1%; Giardia FBPA inh: -20%; LmPK inh: 6%; Sm TGR inh: inconclusive

How did O=C(COc1cc(Cl)c(Cl)cc1Cl)Nc1ccc([N+](=O)[O-])cc1Cl do in these assays?
Shiga toxin inh: -2; CHX counter: 4; TbPYK inhibitor: -1%; Giardia FBPA inh: 0%; LmPK inh: 3%; Sm TGR inh: 5%

What do the screens show for `COc1ccccc1CNC(=O)c1ccc(-c2nc(CS(=O)c3ccc(C)cc3)c(C)o2)cc1` (configuration not stated)?
TbPYK inhibitor: -11%; Sm TGR inh: 13µM*

What do the screens show for `Cc1oc(=O)c(NC(=O)c2cccc(Cl)c2)cc1C(=O)c1ccccc1`?
Shiga toxin inh: 68*; CHX counter: 31*; TbPYK inhibitor: inconclusive; Giardia FBPA inh: -19%; LmPK inh: -2%; Sm TGR inh: 4.5µM*

What do the screens show for `Cc1ccc2cc3c(N)c(C(=O)N4CCOCC4)sc3nc2c1`?
Shiga toxin inh: 103*; CHX counter: 30*; TbPYK inhibitor: -4%; Giardia FBPA inh: -10%; LmPK inh: -20%; Sm TGR inh: -26%

What do the screens show for `Cc1ccc(S(=O)(=O)C(NC(=O)c2ccccc2)=C(Cl)Cl)cc1`?
TbPYK inhibitor: -8%

Results for COc1cc(SC)ccc1C(=O)Nc1ccc(OCC(=O)N2CCOCC2)cc1 ?
Shiga toxin inh: 61*; CHX counter: 17*; TbPYK inhibitor: 7%; Giardia FBPA inh: -1%; LmPK inh: 1%; Sm TGR inh: -1%

What do the screens show for `Cc1ccc(Cc2nc3ccccc3nc2SCC(=O)N2CCCCC2)cc1`?
TbPYK inhibitor: 3%; Sm TGR inh: -4%

How did CCNC(=O)COc1ccc(Br)cc1Cl do in these assays?
Shiga toxin inh: 60*; CHX counter: 28*; TbPYK inhibitor: -5%; Giardia FBPA inh: 0%; LmPK inh: -1%; Sm TGR inh: 6%

Results for CC1=NN(c2ccccc2)C(=O)C1C(=O)c1ccc(Cl)cc1 (configuration not stated) ?
Shiga toxin inh: -10; CHX counter: 8; TbPYK inhibitor: 5%; Giardia FBPA inh: -2%; LmPK inh: 0%; Sm TGR inh: 6%

High-throughput results: PubChem, National Center for Advancing Translational Sciences (NCATS)
